Experimental data as given in PubChem BioAssay (NCI).
About 83,000 compounds went through this panel and 20% of them were active in at least one assay; those are over-represented in the sample as a whole.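 Percent growth is the endpoint: 0 to 100 indicates growth inhibition (40 means 60% inhibition), 0 means no net growth, and negative values indicate cell death.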 Values without a mark were called inactive. The source made the active and inactive calls. Rule for the calls: active = growth percent below 10; inactive = the rest.

Legend:
Experiment in all cases: NCI-60 one-dose screen, 48 h (100 = growth as untreated, 0 = no growth, -100 = all killed)
Settings in all cases: 10 µM
[1] = system: NCI-H23 lung
[2] = system: NCI-H226 lung
[3] = system: NCI-H322M lung
[4] = system: HOP-62 NSCLC
[5] = system: NCI-H460 lung
[6] = system: HOP-92 NSCLC
[7] = system: NCI-H522 lung
[8] = system: A549/ATCC NSCLC
[9] = system: 786-0 renal
[10] = system: COLO 205 colon
[11] = system: DU-145 prostate
[12] = system: K-562 leukemia
[13] = system: MALME-3M melanoma
[14] = system: MDA-MB-231 breast
[15] = system: RXF 393 renal
[16] = system: SF-268 CNS
[17] = system: SF-295 CNS
[18] = system: SF-539 CNS
[19] = system: UACC-257 melanoma
[20] = system: M14 melanoma

SMILES	growth [1]	growth [2]	growth [3]	growth [4]	growth [5]	growth [6]	growth [7]	growth [8]	growth [9]	growth [10]	growth [11]	growth [12]	growth [13]	growth [14]	growth [15]	growth [16]	growth [17]	growth [18]	growth [19]	growth [20]
CCCCc1ccc(NC(=O)N(CCCl)N=O)cc1	109%	91.2%	96.8%	90.8%	102%	105%	97%	102%	94.2%	101%	106%	88.1%	101%	107%	93.4%	79.3%	73.9%	82.2%	103%	99.2%
COc1ccc(-c2oncc2-c2cc(OC)c3c(c2)OCO3)cc1	47.7%	77.5%	39%	33.2%	11.5%	-3.69% (active)	3.28% (active)	27.7%	36.6%	15%	34.2%	13.8%	52.4%	54.1%	17.4%	50.2%	12.3%	-16% (active)	45.1%	13.1%
NC(N)=NS(=O)(=O)c1ccc(Nc2ccc3nnc(-c4ccncc4)n3n2)cc1	102%	96.5%	103%	110%	98.3%	107%	-57.2% (active)	108%	104%	111%	111%	95.3%	98.1%	102%	106%	102%	116%	100%	127%	105%
COc1ccc(-c2nnc(N3CCN(C(=O)CN4CCN(c5ccc(Cl)cc5)CC4)CC3)nc2-c2ccc(OC)cc2)cc1	68.1%	73.6%	92.7%	88.4%	46.8%	80.3%	69.8%	58.8%	70.8%	59.2%	80.2%	32%	80.8%	78.7%	53.6%	69%	45.2%	82.2%	70.2%	71.4%
Brc1ccc(-c2cn3ccnc3c(-c3ccc(Br)cc3)n2)cc1	59.8%	70.6%	86.7%	33.2%	16.8%	55.8%	-14.9% (active)	31.9%	57.8%	7.83% (active)	72.7%	16.8%	39.5%	46.5%	47%	56.9%	30.6%	52.5%	67.4%	20.1%
CCCCCCCCCCCCCCCCn1cc[n+](C)c1	-51.9% (active)	-60.5% (active)	8.28% (active)	-82.7% (active)	-87.9% (active)	-80.2% (active)	-87.4% (active)	-50.9% (active)	-90.4% (active)	-46% (active)	-100% (active)	72.6%	-73.7% (active)	-93.9% (active)	-66.2% (active)	-23% (active)	-39.5% (active)	-98.6% (active)	-61.1% (active)	-77.4% (active)
O=C1/C(=C/c2ccc(O)cc2)CSc2ccc(Cl)cc21	91.3%	82.2%	92.3%	90.9%	96.5%	75.6%	-26.2% (active)	86.7%	85.5%	108%	102%	64%	111%	77.5%	91.1%	93%	91.6%	85.5%	100%	88.8%
CC(=O)Nc1ccc(Sc2ccc(NC(C)=O)cc2)cc1	94.1%	101%	110%	70.7%	105%	83.1%	75.7%	80%	94%	101%	102%	96.2%	102%	100%	109%	102%	102%	92%	94.4%	98.2%
Cc1ccc([P+](Cc2ccccc2)(c2ccccc2)c2ccccc2)cc1	12.4%	28.3%	16.2%	23.7%	12.4%	-25.3% (active)	-21.6% (active)	18.1%	21.3%	-68.9% (active)	32.3%	2.63% (active)	-10.8% (active)	17.8%	45.7%	28.4%	-6.8% (active)	23%	-28.6% (active)	3.22% (active)
CCCCCCCCCCCC(c1ccccc1)N(C)C (stereo not given)	102%	97.2%	103%	119%	105%	74.2%	103%	97.5%	104%	101%	104%	78.9%	107%	76.7%	92.5%	111%	97.9%	103%	103%	104%
O=C(Nc1ccc(Oc2ccc(Nc3nc4ccccc4s3)cc2)cc1)Nc1ccc(Cl)c(Cl)c1	8.31% (active)	46.5%	56.6%	47%	15.8%	37.9%	7.82% (active)	32.8%	43.3%	31.1%	39.1%	21.9%	47.9%	22.8%	56.5%	35.9%	17.8%	50.9%	61.3%	26.3%
COc1cccc2c1O/C(=C\c1ccc([N+](=O)[O-])s1)C2=O	71.8%	97.1%	82%	92.4%	70.9%	14.6%	-65% (active)	78.5%	103%	67.3%	80.4%	8.38% (active)	88.6%	55.4%	25.7%	12.5%	97.2%	55.7%	65.2%	48.1%
COc1cc(C(c2c[nH]c3ccccc23)N2CCCC2)ccc1OCc1ccccc1 (stereo not given)	82%	80.1%	72.7%	90.3%	98.9%	12.7%	71.1%	94.5%	87.4%	104%	95.9%	71.2%	81.8%	58.4%	52.9%	74.6%	93.8%	4.28% (active)	85.3%	88.2%
O=[N+]([O-])c1cc2ncccc2c2ncccc12	81.3%	96.3%	80.3%	137%	66.9%	109%	15.8%	88.4%	110%	95.6%	89.7%	49.3%	72.8%	60.6%	92.4%	91.5%	134%	93.6%	90.5%	84.5%
